{"source": "PubChem BioAssay (NCATS)", "note": "Results filed as inconclusive are left out. A call without a number means that no potency is given here. A number with no mark means an inactive call. Activity calls are given as the source filed them. The call rests on the fitted dose curve; in most records, active means well fitted cell-killing curve with a large enough effect; inconclusive means small, poorly fitted or top-dose-only effect; inactive means flat fitted curve, though single readings scatter. Potency means the concentration at half of the fitted maximal effect."}
{"experiment": "qHTS of pediatric cancer cell lines to identify multiple opportunities for drug repurposing: Confirmatory screen for SK-N-SH cells (AID 1347129);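 further: cells exposed to compound for 48 h before viability read; nearly all actives have a fitted effect of over 60% in size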", "conditions": "SK-N-SH neuroblastoma cell viability; series mostly up to 46.1 µM", "text": "Drug repurposing or repositioning has been offered as a strategy for drug development in oncology programs. This approach has special potential for childhood cancers and other rare or orphan diseases, where the expected return on new drug development has been a disincentive to pharmaceuticals.\nIn this project we exploit the poly-pharmacology of drugs to discover new indications via phenotypic screening of a panel of 19 well-characterized cell lines derived from solid tumors seen in children and adolescents. The goal is to identify approved drugs with previously unrecognized anticancer properties that has the potential to reveal new mechanisms and biological processes involved in carcinogenesis or drug resistance. We employed a titration-based paradigm (quantitative high-throughput screening or qHTS), where all compounds were tested at multiple concentrations for their effect on cell viability. Concentration-response curves (CRCs) were derived directly from the primary screen, and both potency and efficacy values were used to identify compounds with robust bioactivity profiles. We screened the NIH Chemical Genomics Center (NCGC) Pharmaceutical Collection (NPC) and Mechanism Interrogation Plate (MIPE) small molecule collections of approved and investigational compounds against these cell lines; and measured metabolically active cells after 48 hours of compound treatment as a proxy for cell viability.\nAssay Submitter: Nathalia J. Martinez, National Center for Advancing Translational Sciences, National Institutes of Health, Rockville, MD, USA; email: natalia.martinez@nih.gov\n[1] Shen, M et al. Quantitative high-throughput phenotypic screening of pediatric cancer cell lines identifies multiple opportunities for drug repurposing. Oncotarget 2017 Dec 19;9(4):4758-4772. PMID 29435139.\nThe cells were obtained from University of North Carolina (UNC), Pediatric Preclinical Testing Program (PPT), and Coriell Institute (CI).\nqHTS cell viability assay:\nCells were assayed in growth media at a density of 500-1,000 cells/well. Five microliters of cells were dispensed into 1,536-well, white, solid-bottom, TC-treated plates (Greiner Bio One) using a multidrop dispenser and incubated at 37 degrees C, 5% CO2, under a humidified atmosphere for 5 hours. Twenty-three nanoliters of compounds and controls (neutral control DMSO or positive control bortezomib at final concentration of 2.3 µM) were subsequently transferred by Kalypsys pintool. For primary screens, the MIPE collection was tested at 11-point dilutions (final concentrations range from 0.78 nM to 46 µM) and the NPC collection at 8-point dilutions (final concentrations range from 0.59 nM to 46 µM). Compounds tested in follow-up screens were assayed at 11-point dilutions. Cells were incubated for 48 hours, followed by addition of 3 µL of CellTiter-Glo (Promega). After a 15 min incubation at room temperature, samples were analyzed for luminescence intensity using a ViewLux High-throughput CCD imager equipped with clear filters."}
{"smiles": "O=C(Oc1cccc2cccnc12)c1ccccc1", "Potency": "inactive"}
{"smiles": "CCN1/C(=C/C=C/c2sc3ccccc3[n+]2CC)Sc2ccccc21", "Potency": "2.29 µM (active)"}
{"smiles": "CC1CCc2c(N3CCC(O)CC3)c(F)cc3c(=O)c(C(=O)O)cn1c23", "note": "(centres undefined)", "Potency": "inactive"}
{"smiles": "CCCCCCCCCCCCOCCOCCOCCOCCOCCOCCOCCOCCOCCO", "Potency": "inactive"}
{"smiles": "CCN[C@@H]1C[C@H](N)[C@@H](OC2OC(CN)=CCC2N)[C@H](O)[C@H]1O[C@H]1OC[C@](C)(O)[C@H](NC)[C@H]1O", "note": "(some centres undefined)", "activity change, negative = cytotoxic": "6.98% [at 0.558 µM]"}
{"smiles": "C=C[C@@]1(C)CC(=O)[C@]2(O)[C@@]3(C)[C@@H](O)CCC(C)(C)[C@@H]3[C@H](O)[C@H](OC(C)=O)[C@@]2(C)O1", "Potency": "inactive"}
{"smiles": "O=[N+]([O-])c1ccc(/C=N\\O)o1", "Potency": "inactive"}
{"smiles": "C[C@@]12C(=O)OC(=O)[C@]1(C)C1CCC2O1", "Potency": "inactive"}
{"smiles": "CCCCCCCCCCC[C@@H](C[C@@H]1OC(=O)[C@H]1CCCCCC)OC(=O)[C@H](CC(C)C)NC=O", "Potency": "inactive"}
{"smiles": "NC(N)=NN=C(/C=C/c1ccc([N+](=O)[O-])o1)/C=C/c1ccc([N+](=O)[O-])o1", "Potency": "2.35 µM (active)"}
{"smiles": "C[C@H]1O[C@@H](O[C@H]2CC[C@@]3(C)[C@H](CC[C@@H]4[C@@H]3C[C@@H](O)[C@]3(C)[C@@H](C5=CC(=O)OC5)CC[C@]43O)C2)C[C@H](O)[C@@H]1O[C@H]1C[C@H](O)[C@H](O[C@H]2C[C@H](O)[C@H](O[C@@H]3O[C@H](CO)[C@@H](O)[C@H](O)[C@H]3O)[C@@H](C)O2)[C@@H](C)O1", "Potency": "0.332 µM (active)"}
{"smiles": "CCN(CC)CCOc1ccc2c(c1)C(=O)c1cc(OCCN(CC)CC)ccc1-2", "Potency": "18.7 µM (active)"}
{"smiles": "CN(C)C(=O)Nc1ccc(Cl)c(Cl)c1", "Potency": "inactive"}
{"smiles": "COc1ccc(C(=O)c2ccccc2)c(O)c1", "Potency": "inactive"}
